MARV entry inh: qHTS for inhibitors of binding or entry into cells for Marburg Virus; 300,000 tested, 1.8% active; Marburg virus pseudotyped entry inhibition, cell reporter; Potency, µM (doses to about 37.8 µM), for the others: at the highest dose activity change, negative = inhibition, hits mostly inhibitors; AID 540276, 2011; calls by dose curve; tested in HEK293 cells; further: potency means the concentration at half of the fitted maximal effect; on the % scale 0 is the no-effect control and ±100 the full control effect
Lassa entry inh: qHTS for Inhibitors of binding or entry into cells for Lassa Virus | Lassa virus pseudotype entry inhibition, cell reporter | Potency, µM (top dose mostly 37.9 µM), inactives show top-dose activity change, negative = inhibition, most hits filed as inhibitors | 300,000 tested, 1.2% active; calls by dose curve; tested in HEK293 cells; further: potency means the concentration at half of the fitted maximal effect; on the % scale 0 is the no-effect control and ±100 the full control effect; nearly all actives have a fitted effect of over 50% in size
HCV inh: qHTS Assay for Inhibitors of Hepatitis C Virus (HCV); Huh7.5.1 HCVcc-Cre infection, luciferase reporter, 44 h; Potency, µM (highest dose often 41.8 µM), inactives show at the highest dose activity change, negative = inhibition, most hits filed as inhibitors; 340,000 tested, 3.4% active; AID 651820, 2012; active means well fitted inhibition curve with a large enough effect; inconclusive means small, poorly fitted or top-dose-only effect, or another doubt; inactive means no such curve, though single readings can be large or run the other way; further: potency means the concentration at half of the fitted maximal effect; on the % scale 0 is the no-effect control and ±100 the full control effect
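Cells seeded at 1,000/well and cultured 4 h, then compounds added followed by HCVcc-Cre virus (~0.5 moi). After 44 h further culture, luciferase substrate was added, plates held 15 min at room temperature, and luminescence read for 15 sec.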
FMDV inh: High Throughput Screening for Foot and Mouth Disease Virus Antivirals; FMDV antiviral cell-based qHTS; Potency, µM (highest dose often 57.9 µM), for the others: at the highest dose activity change, negative = inhibition, actives largely listed as inhibitors; 410,000 tested, 1.2% active; calls by dose curve; tested in HEK293T cells; further: read-out not given here; potency means the concentration at half of the fitted maximal effect; on the % scale 0 is the no-effect control and ±100 the full control effect; nearly all actives have a fitted effect of over 45% in size
SARS PLP yeast: qHTS of Yeast-based Assay for SARS-CoV PLP; S. cerevisiae expressing SARS-CoV PLpro, growth rescue; Potency, µM (titrated, usually from 32.9 µM), for the others: top-dose activity, positive = growth rescue, hits mostly activators; 330,000 tested, 0.19% active; calls by dose curve; further: potency means the concentration at half of the fitted maximal effect; 0% is about no effect; nearly all actives have a fitted effect of over 55% in size
HCMV antiviral: qHTS Assay for inhibitors of the human cytomegalovirus (HCMV); HFF cells, HCMV-luciferase reporter, 72 h; stronger effect = lower value; activity change, negative = inhibition, % at 57.5 µM; 410,000 tested, 4.5% active; AID 1259415, 2018; in the data active means activity change below about -60%; inconclusive means no clear call, values can overlap the other calls; inactive means above about -39%; further: on the % scale 0 is the no-effect control and ±100 the full control effect
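Luciferase read-out from HCMV-luciferase-infected HFFs (MOI 1 PFU/cell) 72 h post infection at 37C; compounds added after 16 h cell attachment; activity normalized between buffer-only basal and Salinomycin (10uM) inhibitor controls.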
Numbers without * were called inactive; ? = inconclusive; . = no result shown; ! = repeats disagree; [ ] = remark or other dose. Sampled rows, rich in hits. Any-hit rate of the full collection: about 8%.

SMILES	MARV entry inh	Lassa entry inh	HCV inh	FMDV inh	SARS PLP yeast	HCMV antiviral
O=C1NC(=S)SC1=Cc1ccccc1Cl	?	25%[46.1 µM]	9%	-14%	.	23
CC1CCc2nn(CC(=O)Nc3ccccc3Cl)cc2C1 (stereo not given)	?	8%[46.1 µM]	.	35%	.	29
CN1/C(=C\C(=O)CN2C(=O)NC3(CCCCCC3)C2=O)C(C)(C)c2ccccc21	?	?	?	20µM*	6%	?
COc1ccc(C2CC(c3ccccc3)=NN2c2ccc(N)cc2)cc1 (stereo not given)	?	?	-11%	40µM*	-20%	19
Nc1cc(=O)[nH]c(SCC(=O)Nc2ccccc2Sc2ccc(Cl)cc2)n1	1%[46.1 µM]	?	?	?	1%	-34
CCOC(=O)c1oc2c(c1C)-c1nn(Cc3cccc(Cl)c3)cc1CC2	6%[46.1 µM]	-9%[46.1 µM]	.	?	.	-29
CC1=C(C(=O)OCc2ccccc2)C(c2ccsc2)NC(=O)N1C (stereo not given)	.	.	-2%	-29%	0%	-39
CCOc1ccc(-c2nc(CSCC(=O)NCc3ccco3)c(C)o2)cc1	?	?	?	-9%	-8%	?
O=C1CN=C(c2ccc[nH]2)c2cc(Cl)ccc2N1	.	.	0%	-9%	-1%	-94*
CC[C@@]12C=C(C=Cc3ccccc3)[C@](CC)(C1)[C@H](c1ccccc1)CC2=O	4%[14.2 µM]	.	.	.	.	.
Cc1ccc(S(=O)(=O)Cc2ccc(C(=O)N3CCCCCC3)o2)cc1	.	.	-14%	-14%	-2%	-63*
Fc1cccc(-c2oncc2-c2nnnn2-c2ccc(Cl)cc2)c1	-2%	-15%	6%	-14%	?	-67*
CCCCC[n+]1ccn(C2=C([O-])c3ccccc3C(=O)/C2=N\S(=O)(=O)c2ccc(Cl)cc2)c1	.	.	4%	?	0%	-6
CCC1CN(C(=O)N2CCC(C(=O)NCc3cccc(F)c3)CC2)c2cc(C)ccc2O1 (stereo not given)	.	?	.	?	.	49
Cc1ccc(NC(=O)Cn2nc(Cc3ccncc3)c3ccccc3c2=O)c(Cl)c1	10%[46.1 µM]	19%[46.1 µM]	.	-20%	.	-97*
Cc1nn(-c2ccccc2)c2sc(C(=O)Nc3cccc(Cl)c3)cc12	2%[46.1 µM]	-24%[46.1 µM]	.	-21%	.	?
CCN(CC)CCN(C)C(=O)c1[nH]c(C(F)(F)F)nc1-c1ccccc1	.	.	.	-16%	.	-99*
O=c1[nH]c(=O)n(Cc2ccccc2)c2nc(-c3ccc(Oc4ccc(F)cc4)c([N+](=O)[O-])c3)n(CCO)c12	?	?	?	0%	10%	-64*
O=C(COc1ccccc1-c1ccccc1)N/N=C/c1ccc2ccccc2c1	?	1.8µM*	?	-12%	-2%	-100*
O=C(C[n+]1cccc2ccccc21)c1ccc(NC(=O)c2ccccc2)cc1	.	.	-13%	-23%	1%	-83*
CC1(C(=O)NC2CCN(Cc3ccccc3)CC2)CCN1Cc1ccc2ccccc2c1 (stereo not given)	.	.	.	?	.	-67*
COc1ccc(NC(=O)CCCSc2nc(-c3ccco3)cc(C(F)(F)F)n2)cc1	0%[46.1 µM]	-3%[46.1 µM]	.	-10%	.	-16
O=C(c1ccccc1)c1ccc(Cn2cc(CCCO)nn2)cc1	.	.	10µM*	-15%	13%	?
CC(C)(O)C#Cc1ccc(C(=O)N2CCN(c3ccccc3)CC2)cc1	-35%	-25%	7%	0%	5%	-18
CC1CCN(c2ccccc2NC(=O)c2cc([N+](=O)[O-])ccc2N2CCOCC2)CC1	?	?	?	?	10%	-93*
SMILES	MARV entry inh	Lassa entry inh	HCV inh	FMDV inh	SARS PLP yeast	HCMV antiviral
O=C(c1cccn1-c1nnc(N2CCCC2)s1)N1CCN(c2ccc(Cl)cc2)CC1	.	17%[46.1 µM]	.	-26%	.	0
O=C(c1ccc([N+](=O)[O-])o1)N1CCN(c2nc3c(Cl)cccc3s2)CC1	?	?	?	?	0%	?
O=C(NCCCN1CCOCC1)c1ccc(Cl)c(S(=O)(=O)N2CCCCCC2)c1	?	-27%	?	-21%	-7%	-81*
CC(=O)NCCOc1cccc2ccccc12	21%	-3%	?	32%	-4%	91
Cc1ccc(NC(=O)c2cc(S(=O)(=O)N3CCCCC3)c[nH]2)cc1N(C)C	.	15%[46.1 µM]	.	-1%	.	0
CCCNCC1C(Oc2ccc(Cl)cc2Cl)C(=O)N1c1cccc(C)c1C (stereo not given)	.	.	32µM*	?	-13%	-90*
COc1ccc(NC(=O)Nc2cc(C(=O)NCc3ccc(C)cc3)ccc2N2CCCC2)cc1	.	27%[46.1 µM]	.	13%	.	10
COC(=O)c1ccc(C2c3c(oc4ccccc4c3=O)C(=O)N2c2nc(C)c(C(=O)OC)s2)cc1 (stereo not given)	9%[46.1 µM]	2%[46.1 µM]	.	-5%	.	-13
COc1cccc(CNc2cc(CSc3ccc(Cl)cc3)nc(C)n2)c1	-8%	?	?	13µM*	2%	.
COc1ccc(S(=O)(=O)Nc2ccccc2OC)cc1C	-20%	-15%	11%	.	5%	11
Cc1ccc(-c2nnc(Nc3ccc(OC(F)(F)Cl)cc3)c3ccccc23)cc1S(=O)(=O)NC(C)(C)CO	?	-9%[46.1 µM]	.	14%	.	-95*
COc1ccc(NC(=S)Nc2cccc(S(=O)(=O)N3CCCCC3)c2)cc1	?	5%	8%	-5%	0%	-64*
C[C@@H]1CC[C@H]2C(=O)N(Cc3cccc([N+](=O)[O-])c3)C[C@@H](O)CN2[C@@H]1c1cccc(Br)c1	?	-5%[14.3 µM]	.	.	.	.
Nc1nonc1-n1nnc(C(=O)N/N=C/c2ccc(OCc3ccc(F)cc3)cc2)c1COc1ccccc1	.	.	?	-13%	0%	-73*
O=C(O)c1ccc(Cl)c(S(=O)(=O)Nc2ccccc2N2CCOCC2)c1	28%[46.1 µM]	1%	7%	-3%	0%	-20
Clc1ccc(C(c2ccccc2)N2CCNCC2)cc1 (stereo not given)	?	-13%	11µM*	-4%	5%	45
C[C@@H]1NC(=O)[C@H](CCC(N)=O)NC(=O)c2cc([N+](=O)[O-])cc(I)c2NCCC[C@@H](C(N)=O)NC1=O	2%	4%	-5%[8.37 µM]	4%	7%	-21
CCOc1ccccc1CNC(=O)c1ccc(N2Cc3ccccc3Oc3ncccc32)s1	.	-3%[46.1 µM]	.	-14%	.	1
COc1ccc(NC(=O)/C=C/c2ccc(OC(F)F)cc2)cn1	?	?	11µM*	-30%	0%	-12
COC(=O)c1c(NC(=O)C2COc3ccccc3O2)sc2c1CCN(C(C)=O)C2 (stereo not given)	-5%	?	?	35µM*	-4%	12
CCCC[C@]12Cc3c(ccc4ccccc34)[C@H](O1)C1=C(O2)C(=O)c2ccccc2C1=O	22%[14.2 µM]	.	.	.	.	.
CCc1ccc(N(CC)C(=O)c2ccc3c(=O)n4c(nc3c2)CCCCC4)cc1	-20%[46.1 µM]	-24%[46.1 µM]	.	40µM*	.	-21
S=C(c1ccc(Cl)cc1)N1CCOCC1	2%	-1%	7%	1%	1%	-25

Assay outcomes as filed in PubChem.
